Results on 37 compounds are retold here after PubChem BioAssay AID588664 (The Scripps Research Institute Molecular Screening Center, 2011).

The term inhibition denotes the change of the read-out against control, counted positive when it falls.

The whole screen tested about 360,000 compounds, of which about 1,400 (0.39%) were called active. The sample holds actives, similar compounds and a random draw of the others, so the mix is not that of the screen. Rule as the data show it: active = inhibition above about 5% (passing the limit was not always enough); inactive = the rest.

In this test the target is Tyrosine-protein kinase ABL1 (Homo sapiens) + Ras and Rab interactor 1 (Homo sapiens) (UniProt P00519+Q13671). As to the kind of experiment: inhibitors of Rin1-Abl protein binding, primary screen, biochemical, TR-FRET (AID 588664). The following applies: at 7.35 µM, stronger effect = higher value.
Sequence of Tyrosine-protein kinase ABL1 (Homo sapiens) + Ras and Rab interactor 1 (Homo sapiens) (P00519 whole entry, looked up): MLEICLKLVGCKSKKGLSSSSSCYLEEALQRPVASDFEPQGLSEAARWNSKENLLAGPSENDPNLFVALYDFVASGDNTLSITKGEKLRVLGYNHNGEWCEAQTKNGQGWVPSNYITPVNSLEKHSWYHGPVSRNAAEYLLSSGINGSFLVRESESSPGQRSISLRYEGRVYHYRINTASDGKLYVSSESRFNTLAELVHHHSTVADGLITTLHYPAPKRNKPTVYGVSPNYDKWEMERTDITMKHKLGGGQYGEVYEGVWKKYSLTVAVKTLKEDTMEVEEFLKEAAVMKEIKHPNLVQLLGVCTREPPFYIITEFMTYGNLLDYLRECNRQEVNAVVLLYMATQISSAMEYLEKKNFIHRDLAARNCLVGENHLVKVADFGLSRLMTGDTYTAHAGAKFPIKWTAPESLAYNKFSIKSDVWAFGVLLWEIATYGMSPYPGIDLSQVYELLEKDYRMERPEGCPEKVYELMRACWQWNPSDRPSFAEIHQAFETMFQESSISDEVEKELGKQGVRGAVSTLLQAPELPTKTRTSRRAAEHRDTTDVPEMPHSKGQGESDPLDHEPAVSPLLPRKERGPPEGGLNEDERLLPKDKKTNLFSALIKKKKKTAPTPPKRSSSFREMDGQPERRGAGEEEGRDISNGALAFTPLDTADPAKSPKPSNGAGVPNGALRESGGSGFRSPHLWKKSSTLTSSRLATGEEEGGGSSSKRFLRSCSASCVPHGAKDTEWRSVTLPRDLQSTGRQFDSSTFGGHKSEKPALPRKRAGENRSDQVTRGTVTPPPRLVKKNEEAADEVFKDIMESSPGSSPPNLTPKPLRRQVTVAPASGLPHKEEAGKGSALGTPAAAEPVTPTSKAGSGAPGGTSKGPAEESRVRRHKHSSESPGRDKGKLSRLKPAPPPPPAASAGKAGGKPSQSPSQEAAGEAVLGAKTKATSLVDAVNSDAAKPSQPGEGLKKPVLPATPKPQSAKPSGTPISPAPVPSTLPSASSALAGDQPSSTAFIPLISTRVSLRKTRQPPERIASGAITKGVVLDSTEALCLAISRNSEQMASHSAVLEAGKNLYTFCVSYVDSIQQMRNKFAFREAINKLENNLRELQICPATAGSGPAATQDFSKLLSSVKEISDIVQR
Sequence of Tyrosine-protein kinase ABL1 (Homo sapiens) + Ras and Rab interactor 1 (Homo sapiens) (Q13671 whole entry, looked up): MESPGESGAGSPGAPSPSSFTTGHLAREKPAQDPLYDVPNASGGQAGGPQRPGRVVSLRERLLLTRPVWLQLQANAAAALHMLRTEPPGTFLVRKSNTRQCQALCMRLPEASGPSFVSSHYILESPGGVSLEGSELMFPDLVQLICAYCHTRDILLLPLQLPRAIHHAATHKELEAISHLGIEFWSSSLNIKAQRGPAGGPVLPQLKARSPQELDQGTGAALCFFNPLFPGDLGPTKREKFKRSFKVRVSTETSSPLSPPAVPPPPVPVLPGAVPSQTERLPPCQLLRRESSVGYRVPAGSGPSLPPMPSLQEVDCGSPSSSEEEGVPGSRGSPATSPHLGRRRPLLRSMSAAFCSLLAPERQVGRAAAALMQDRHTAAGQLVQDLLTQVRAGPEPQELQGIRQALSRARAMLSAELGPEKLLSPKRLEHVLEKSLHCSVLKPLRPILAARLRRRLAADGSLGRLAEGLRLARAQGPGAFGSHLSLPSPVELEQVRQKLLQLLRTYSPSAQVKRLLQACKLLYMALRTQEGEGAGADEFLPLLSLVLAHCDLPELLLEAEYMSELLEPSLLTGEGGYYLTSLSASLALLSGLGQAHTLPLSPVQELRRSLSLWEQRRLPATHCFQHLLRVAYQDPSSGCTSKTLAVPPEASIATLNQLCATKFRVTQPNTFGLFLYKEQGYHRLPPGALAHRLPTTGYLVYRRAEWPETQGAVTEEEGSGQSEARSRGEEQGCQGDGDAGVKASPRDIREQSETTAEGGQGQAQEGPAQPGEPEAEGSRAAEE
For `CCOC(=O)c1c(NC(=O)CN2C(=O)NC3(CCC(C)CC3)C2=O)sc(C)c1CC` (configuration not stated), the inhibition was 0.02% (inactive). For `CCc1ccc(CNC(=O)C2CCCN(c3nc4ccccc4o3)C2)cc1` (configuration not stated), the inhibition was 1.27% (inactive).

Regarding `O=C(CSCc1ccc([N+](=O)[O-])cc1)Nc1cccc(C(=O)Nc2ccccc2C(=O)O)c1`, the inhibition was 11.8% (active). As for `O=C(COc1ccc(S(=O)(=O)NCc2ccccc2)cc1)N1CCOCC1`, the inhibition is -6.66% (inactive). The result for `COc1ccccc1C(CNC(=O)c1ccc(C)c(S(=O)(=O)N2CCCCC2)c1)N(C)C` (configuration not stated) reads 1.36% (inactive). Regarding `CCOC(=O)C(CCOc1cccc(CC)c1)C(=O)OCC`, the inhibition was 0.47% (inactive). Consider `CN(C)c1ccc(N/C=C/C(=O)C(F)(F)F)cc1`, for which the inhibition is 7.5% (active).

In the case of `CC12CCC(=O)C=C1CCC1C2C(O)CC2(C)C1CCC2(O)C(O)CO` (configuration not stated), the inhibition was 4.13% (inactive). Turning to `COc1ccc(CNC(=O)c2c[nH]c3c(OC)cc(OC)cc3c2=O)cc1`, the inhibition is -2.41% (inactive). Take `O=C(NC(c1ccc(Cl)cc1)c1cnccn1)C1CCN(Cc2ccc(Cl)cc2)CC1` (configuration not stated): the inhibition was -1.67% (inactive). On to `Cn1nc([N+](=O)[O-])nc1Sc1ccc(C(C)(C)C)cc1`, for which the inhibition is -6.46% (inactive). `CC(C)(C)NC(=O)NC(=O)COC(=O)Cn1c(C(F)(F)F)nc2ccccc21`: the inhibition was 2.76% (inactive). Take `O=C(COc1ccc(S(=O)(=O)NCCc2ccccc2)cc1)N1CCCC1`: the inhibition was 7.8% (active). The result for `CCc1nnc(NC(=O)CSc2nc3ccccc3c(=O)n2CCCOC)s1` reads 2.09% (inactive); that for `Cc1c(NC(=O)C(C)OC(=O)c2ccccc2O)c(=O)n(-c2ccccc2)n1C` (configuration not stated), -1.15% (inactive).

Regarding `O=C(NNc1c2ccccc2nc2ccccc12)c1cc2ccccc2cc1O`, the inhibition was 5.94% (active). On to `CCCOc1ccc(C2C(C(=O)c3ccc(C)o3)=C(O)C(=O)N2CCCn2ccnc2)cc1` (configuration not stated), for which the inhibition is -89.7% (inactive). Take `CC(C)CNC(=O)CC(c1ccccc1)c1c(O)ccc2ccccc12` (configuration not stated): the inhibition was -0.65% (inactive).

For `CNS(=O)(=O)c1ccc(NC(=O)Nc2ccc3c(c2)OCO3)cc1`, the inhibition is -0.38% (inactive).

On to `OCCNc1nc2ccccc2n1-c1ncnc2sc3c(c12)CCC3`, for which the inhibition was -1.62% (inactive). Consider `CN(C)S(=O)(=O)c1ccc(N2CCCC2)c(C(=O)Nc2cccc(F)c2)c1`, for which the inhibition was 7.03% (inactive).

`C[C@H](NC(=O)[C@@H]1Cc2ccccc2CN1C(=O)OC(C)(C)C)C(=O)NC1CCCC1`: the inhibition is -1% (inactive). For the compound `Cc1ccc(C(=O)CSc2nc3ccccc3c(=O)n2N)o1`, the inhibition was -0.26% (inactive). Take `Cc1nn(-c2ncc(C(F)(F)F)cc2Cl)c(=O)n1-c1ccccc1`: the inhibition is 7.67% (active).

As for `NS(=O)(=O)c1ccc(CCNC(=S)Nc2ccc(S(N)(=O)=O)cc2)cc1`, the inhibition was -1.51% (inactive). The result for `O=C(Nc1ccc2c(c1)[C@@H]1C[C@@H](CC(=O)N3CCCCC3)O[C@@H](CO)[C@@H]1O2)NC1CCCCC1` reads 2.19% (inactive). On to `O=C(NC(=S)Nc1ccc(S(=O)(=O)Nc2ncccn2)cc1)c1cccc(Br)c1`, for which the inhibition is -0.5% (inactive). The same measure for `CN(C)c1ccc(CNC(=O)CN2C(=O)COc3ccc(S(=O)(=O)N4CCCC4)cc32)cc1`: 2.18% (inactive); for `CCCC(=O)C1=C(N(C)c2ccccc2)CC(C)(C)C(C(=O)OC)C1=O` (configuration not stated): 0.08% (inactive). The result for `CC(=O)c1cccc(NC(=O)C2CCN(C(=O)c3ccccc3Cl)CC2)c1` reads -0.65% (inactive).

On to `CCCCC(=O)NC(c1ccc(OC)c(OC)c1)c1ccc2cccnc2c1O` (configuration not stated), for which the inhibition is -0.15% (inactive). The same measure for `CCOc1ccc(-n2c(SCC(=O)NC3CCS(=O)(=O)C3)nnc2-c2cccnc2)cc1` (configuration not stated): 5.73% (active).

`COC(=O)c1ccccc1NC(=O)CSc1ccccn1`: the inhibition was -0.76% (inactive). `COc1ccc(CNC(=O)c2cc(C(=O)C3CC3)c[nH]2)cc1`: the inhibition is 11.6% (active). The result for `C#CCOCCOCCOCCNc1nc(N2CCN(C(=O)[C@H](CCCCN)n3cc([C@@H](N)C(C)CC)nn3)CC2)nc(N2CCN(C(=O)[C@H](Cc3ccc(O)cc3)n3cc([C@@H](N)C(C)CC)nn3)CC2)n1` (some centres not stated) reads 5.61% (inactive); that for `O=C(O)CC1S/C(=N\N=C/c2ccccc2O)N(c2ccc(O)cc2)C1=O` (configuration not stated), 1.65% (inactive); that for `C=C(Br)Cn1c(CCCC)nc2ccccc21`, -1.26% (inactive).
